# Test results published in PubChem BioAssay (NCATS).
# Results filed as inconclusive are left out. Active and inactive are the calls of the source. Calls come from the whole dose curve; as a rule, active = well fitted inhibition curve with a large enough effect; inconclusive = small, poorly fitted or top-dose-only effect, or effect the other way; inactive = flat fitted curve, though single readings scatter.
# Target: ATP-dependent 6-phosphofructokinase (Trypanosoma brucei brucei) (UniProt O15648)
# Test: qHTS Validation Assay to Find Inhibitors of T. brucei phosphofructokinase (AID 485368)
# Details: T. brucei PFK enzyme assay, qHTS 7-point titration; series mostly up to 57.5 µM
# Excerpt: NIH Molecular Libraries Probe Production Network [MLPCN]
# NIH Chemical Genomics Center [NCGC]
# PI Name: Malcolm Walkinshaw, University of Edinburgh
# Various species of the protozoan family Trypanosomatidae are responsible for a range of serious human diseases in tropical and subtropical areas of the world. […] Many of the disorders caused by trypanosomatids are fatal if left untreated, but most currently used drugs are inefficient and toxic.
# Oxidative metabolism involving the mitochondrial tricarboxylic acid cycle and oxidative phosphorylation are repressed in these parasites, and recent RNA interference (RNAi) experiments have shown that even partial depletion of certain individual glycolytic enzymes can lead to the death of cultured parasites. One such glycolytic enzyme, phosphofructokinase (PFK), catalyzes the formation of fructose-1,6-bisphosphate (F1,6BP) and ADP from fructose-6-phosphate (F6P) and ATP, and in many metabolic circumstances makes an important contribution to the control of flux through the glycolytic pathway. As a specific glycolytic target, PFK is particularly attractive as it catalyzes the first irreversible step in glycolysis, and structural and kinetic studies have shown very substantial and essential differences from corresponding host enzymes, allowing for the discovery of parasite-selective inhibitors.
# The goal of this screen is to find small-molecule inhibitors of T. brucei PFK using a biochemical assay that measures PFK activity as a function of ADP production. A luminescence-based assay for T. brucei PFK activity has been developed which uses luciferase to detect production of ADP. Traditional luciferase-based nucleotide detection reagents rely on ATP production as a direct substrate for the luciferase reaction; however, PFK catalyzes the transfer of a phosphate from ATP to F6P, resulting in the net depletion of ATP. To directly measure the ADP product of the PFK reaction, we used the ADP-Glo detection kit (Promega), which utilizes two separate reactions to 1) deplete all remaining uncatalyzed ATP and 2) convert all remaining ADP to ATP, which is then detected through a traditional luciferase-coupled reaction. Compounds were screened as a concentration-titration series that ranged from 57 uM to 0.7 nM.
# NCGC Assay Protocol Summary:
# Substrate buffer was dispensed into white, solid 1536-well plates at 3uL/well in 0.1M triethanolamine (TEA) buffer, pH 8.0, containing final concentrations of 5 mM MgCl2, 0.01% Tween20, 0.5 mM fructose-6-phosphate (F6P) and 0.1mM ATP. Then, 23 nL of compounds or DMSO were delivered to each well using a pin tool. One uL T. brucei PFK (0.1M TEA, 0.01% Tween20, 0.1% bovine serum albumin (BSA) and 1.25nM PFK, final concentrations) was then dispensed, and plates were incubated at room temperature for 45 min. The luminescent detection reagent, ADP-Glo (Promega), was then added in two steps: the first reagent, ADP-Glo (which converts remaining uncatalyzed ATP), was added at 2.5uL/well and incubated for ten minutes at room temperature, and the second component, Kinase Detection reagent (which converts ADP to ATP as a substrate for luciferase-based luminescence), was added immediately after at 5uL/well, followed by one final ten minute room temperature incubation. The plates were measured on a ViewLux plate reader for luminescent signal using a clear filter with a one second exposure. The %Activity was determined from the corrected luminescence values. As no specific T. brucei PFK inhibitors have been identified in the literature, 1x (1.25nM) and 0x PFK enzyme controls (untreated) were included to normalize %Activity of identified inhibitors; 0x enzyme values corresponded to 100%Activity (full inhibition), while 1x PFK enzyme values were used to normalize 0%Activity (no inhibition).
# Concentration-response curves were fitted to the signals arising from the resulting luminescence. […]
# Sequence of ATP-dependent 6-phosphofructokinase (Trypanosoma brucei brucei) (O15648 whole entry, looked up): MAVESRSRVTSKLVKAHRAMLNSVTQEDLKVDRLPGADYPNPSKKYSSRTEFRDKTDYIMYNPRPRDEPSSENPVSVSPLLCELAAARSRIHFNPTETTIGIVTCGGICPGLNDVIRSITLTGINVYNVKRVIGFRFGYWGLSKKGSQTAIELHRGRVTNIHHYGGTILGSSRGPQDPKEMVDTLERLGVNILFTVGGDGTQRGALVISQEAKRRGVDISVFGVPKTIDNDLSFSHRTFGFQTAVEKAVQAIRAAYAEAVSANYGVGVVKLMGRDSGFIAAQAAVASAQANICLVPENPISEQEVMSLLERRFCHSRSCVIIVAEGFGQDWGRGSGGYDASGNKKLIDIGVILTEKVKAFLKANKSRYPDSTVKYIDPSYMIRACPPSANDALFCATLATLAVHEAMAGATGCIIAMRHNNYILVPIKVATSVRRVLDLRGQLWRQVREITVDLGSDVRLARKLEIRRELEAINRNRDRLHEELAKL
row,SMILES,outcome
1,C[C@]12CCC(=O)C=C1CC[C@@H]1[C@@H]2CC[C@@]2(C)[C@H]1CC[C@]2(O)C(=O)CO,inactive
2,COCCOC(=O)C1=C(C)NC(C)=C(C(=O)OC(C)C)C1c1cccc([N+](=O)[O-])c1 (stereo not given),inactive
3,CCOC(=O)C1=C(C)NC(C)=C(C(=O)OC)C1c1cccc(Cl)c1Cl (stereo not given),inactive
4,c1ccc2c(c1)CCCC2C1=NCCN1 (stereo not given),inactive
5,CCCN1C[C@H](CSC)C[C@@H]2c3cccc4[nH]cc(c34)C[C@H]21,inactive
6,CCOC(=O)c1cnc2c(cnn2CC)c1NN=C(C)C,inactive
7,NC(=O)N1c2ccccc2C=Cc2ccccc21,inactive
8,CCN1CCC[C@H]1CNC(=O)c1c(O)c(Cl)cc(Cl)c1OC,inactive
9,C[C@H](CS)C(=O)N1CCC[C@H]1C(=O)O,inactive
10,N[C@@H](COP(=O)(O)O)C(=O)O,inactive
11,CCN(Cc1ccncc1)C(=O)C(CO)c1ccccc1 (stereo not given),inactive
12,O=c1[nH]c(=O)n([C@H]2C[C@H](O)[C@@H](CO)O2)cc1Br,inactive
13,COC(=O)C1=C(C)NC(C)=C(C(=O)OCCN(C)Cc2ccccc2)C1c1cccc([N+](=O)[O-])c1 (stereo not given),inactive
14,CNC1(C)C2CCC(C2)C1(C)C (stereo not given),inactive
15,C[C@]12CC[C@@H]3c4ccc(O)cc4C[C@@H](CCCCCCCCCS(=O)CCCC(F)(F)C(F)(F)F)[C@H]3[C@@H]1CC[C@@H]2O (stereo not given in full),inactive
16,CNCCC(Oc1ccccc1OC)c1ccccc1 (stereo not given),inactive
17,CO[C@@]1(NC(=O)CSCC#N)C(=O)N2C(C(=O)O)=C(CSc3nnnn3C)CS[C@@H]21,inactive
18,CCC(=O)c1ccc2c(c1)N(CCCN(C)C)c1ccccc1S2,inactive
19,CC(=O)Nc1nnc(S(N)(=O)=O)s1,inactive
20,CN(C)C/C=C(/c1ccc(Br)cc1)c1cccnc1,inactive

row,SMILES,outcome
1,CN1C[C@H](C(=O)N[C@]2(C)O[C@@]3(O)[C@@H]4CCCN4C(=O)[C@H](Cc4ccccc4)N3C2=O)C[C@@H]2c3cccc4[nH]cc(c34)C[C@H]21,inactive
2,Brc1c(NC2=NCCN2)ccc2nccnc12,inactive
3,CC(C)(Oc1ccc(CCNC(=O)c2ccc(Cl)cc2)cc1)C(=O)O,inactive
4,NC(N)=N/N=C/c1c(Cl)cccc1Cl,inactive
5,O=C1NCN(c2ccccc2)C12CCN(CCCC(c1ccc(F)cc1)c1ccc(F)cc1)CC2,inactive
6,CN1CCN(C2=Nc3ccccc3Oc3ccc(Cl)cc32)CC1,inactive
7,CCN(CC)CCNC(=O)c1ccc(NC(C)=O)cc1,inactive
8,NC(Cc1ccc(Cl)cc1)C(=O)O (stereo not given),inactive
9,CCCN(CCC)C(=O)C(CCC(=O)O)NC(=O)c1ccccc1 (stereo not given),inactive
10,CCc1c(C)[nH]c2c1C(=O)C(CN1CCOCC1)CC2 (stereo not given),inactive
11,CCCCNC(=O)NS(=O)(=O)c1ccc(C)cc1,inactive
12,COC(=O)[C@@H](N)Cc1ccc(O)c(O)c1,inactive
13,COc1ccc(CN(CCN(C)C)c2ccccn2)cc1,inactive
14,COc1cc2c(cc1OC)-c1cc(=Nc3c(C)cc(C)cc3C)n(C)c(=O)n1CC2,inactive
15,C[C@]12C=CC(=O)C=C1CC[C@H]1[C@@H]3C[C@@H](O)[C@](O)(C(=O)CO)[C@@]3(C)C[C@H](O)[C@@]12F,inactive
16,CC(C)NCC(O)c1cc(O)cc(O)c1 (stereo not given),inactive
17,CN(C)C(=O)Oc1cccc([N+](C)(C)C)c1,inactive
18,C[C@@H](O)[C@H]1C(=O)N2C(C(=O)O)=C(SCCN=CN)C[C@H]12,inactive
19,CC(N=C(NC#N)Nc1ccncc1)C(C)(C)C (stereo not given),inactive
20,COc1ccc(CCN(C)CCCC(C#N)(c2cc(OC)c(OC)c(OC)c2)C(C)C)cc1OC (stereo not given),inactive
